Results taken from article PMC7862700, “An all-to-all approach to the identification of sequence-specific readers for epigenetic DNA modifications on cytosine”.

Columns and labels:
Assay in all cases: DAPPL (digital affinity profiling via proximity ligation, sequencing); 10 mM Tris-HCl pH 7.5, 50 mM NaCl, 1 mM DTT, 4% glycerol, room temperature, 30 min; GST-TFs on glutathione beads, 16-mer random dsDNA library, 0.1% formaldehyde crosslink after washing; high values mean tight binding
[1] = molecular target: T1, FLI1 (Homo sapiens, UniProt Q01543 1-452); settings: protein: recombinant; tags: N-terminal GST; dsDNA, one strand shown
T1 sequence: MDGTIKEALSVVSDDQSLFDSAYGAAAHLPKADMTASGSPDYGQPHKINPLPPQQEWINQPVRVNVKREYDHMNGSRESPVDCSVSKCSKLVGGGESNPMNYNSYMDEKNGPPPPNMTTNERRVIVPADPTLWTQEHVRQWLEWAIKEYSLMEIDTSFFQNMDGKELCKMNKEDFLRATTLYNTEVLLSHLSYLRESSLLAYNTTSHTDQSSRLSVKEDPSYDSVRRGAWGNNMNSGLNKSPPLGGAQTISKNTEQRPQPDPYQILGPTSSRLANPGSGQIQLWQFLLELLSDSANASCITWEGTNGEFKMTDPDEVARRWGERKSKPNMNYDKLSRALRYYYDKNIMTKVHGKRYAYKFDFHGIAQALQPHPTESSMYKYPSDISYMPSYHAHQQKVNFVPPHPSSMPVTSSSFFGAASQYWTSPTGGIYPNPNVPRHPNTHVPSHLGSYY
Outline: (§1)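 GST fusions of human transcription factors were expressed in yeast and captured with glutathione beads. Once given DNA barcodes and pooled alongside a tag-only sample, they were incubated for 30 min at room temperature with 200 nmole of a random double-stranded 16-mer DNA library in Tris/NaCl/DTT/glycerol buffer, then washed, crosslinked (0.1% formaldehyde), proximity-ligated, PCR-amplified and sequenced on an Illumina NextSeq500. The binding signal of each hexamer is its read frequency for a factor divided by its frequency for the tag-only sample.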

[2] = molecular target: T2, ELK1 (Homo sapiens, UniProt P19419 1-428); settings: protein: recombinant; tags: N-terminal GST; dsDNA, one strand shown
T2 sequence: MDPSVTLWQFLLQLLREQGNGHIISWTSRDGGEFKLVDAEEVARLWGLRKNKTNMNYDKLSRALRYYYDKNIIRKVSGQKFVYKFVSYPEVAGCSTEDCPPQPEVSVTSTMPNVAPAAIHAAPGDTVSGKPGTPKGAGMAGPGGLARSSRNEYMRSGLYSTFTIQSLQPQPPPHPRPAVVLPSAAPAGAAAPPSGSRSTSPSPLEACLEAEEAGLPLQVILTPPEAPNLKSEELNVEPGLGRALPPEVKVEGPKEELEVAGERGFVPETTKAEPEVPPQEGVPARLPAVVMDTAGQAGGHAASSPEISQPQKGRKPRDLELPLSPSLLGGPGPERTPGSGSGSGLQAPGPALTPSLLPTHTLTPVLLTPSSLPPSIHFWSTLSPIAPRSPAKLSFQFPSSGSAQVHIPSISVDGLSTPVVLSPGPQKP
Outline: as §1

[3] = molecular target: T3, GABPA (Homo sapiens, UniProt Q06546 1-454); settings: protein: recombinant; tags: N-terminal GST; dsDNA, one strand shown
T3 sequence: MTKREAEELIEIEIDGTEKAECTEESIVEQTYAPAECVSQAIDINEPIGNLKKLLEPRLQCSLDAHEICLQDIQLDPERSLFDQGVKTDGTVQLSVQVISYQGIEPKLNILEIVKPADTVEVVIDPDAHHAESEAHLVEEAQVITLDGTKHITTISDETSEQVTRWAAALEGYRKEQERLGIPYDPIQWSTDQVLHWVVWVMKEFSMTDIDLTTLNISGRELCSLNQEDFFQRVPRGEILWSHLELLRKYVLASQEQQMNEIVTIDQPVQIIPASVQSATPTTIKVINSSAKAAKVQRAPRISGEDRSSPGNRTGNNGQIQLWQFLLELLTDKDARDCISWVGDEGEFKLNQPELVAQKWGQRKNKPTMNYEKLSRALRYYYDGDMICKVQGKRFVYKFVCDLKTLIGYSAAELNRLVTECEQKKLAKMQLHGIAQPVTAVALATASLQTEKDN
Outline: as §1

[4] = molecular target: T4, ERG (Homo sapiens, UniProt P11308 1-479); settings: protein: recombinant; tags: N-terminal GST; dsDNA, one strand shown
T4 sequence: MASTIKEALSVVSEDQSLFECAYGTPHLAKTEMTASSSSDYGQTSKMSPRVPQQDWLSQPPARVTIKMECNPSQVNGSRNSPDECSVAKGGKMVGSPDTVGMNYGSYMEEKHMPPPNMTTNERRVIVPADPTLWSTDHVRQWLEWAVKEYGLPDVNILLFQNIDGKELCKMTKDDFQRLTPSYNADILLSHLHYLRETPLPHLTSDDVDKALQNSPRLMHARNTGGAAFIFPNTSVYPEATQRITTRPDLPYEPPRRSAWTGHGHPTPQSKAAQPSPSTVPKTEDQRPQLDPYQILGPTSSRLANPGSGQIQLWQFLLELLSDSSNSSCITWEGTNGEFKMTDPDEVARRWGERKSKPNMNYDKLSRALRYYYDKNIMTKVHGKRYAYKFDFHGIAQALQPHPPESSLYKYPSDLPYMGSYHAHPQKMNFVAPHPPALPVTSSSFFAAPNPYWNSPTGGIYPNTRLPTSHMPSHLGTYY
Outline: as §1

[5] = molecular target: ELF1 (Homo sapiens, UniProt P32519 1-619); settings: protein: recombinant; tags: N-terminal GST; dsDNA, one strand shown
Outline: as §1

[6] = molecular target: T5, EHF (Homo sapiens, UniProt Q9NZC4 1-300); settings: protein: recombinant; tags: N-terminal GST; dsDNA, one strand shown
T5 sequence: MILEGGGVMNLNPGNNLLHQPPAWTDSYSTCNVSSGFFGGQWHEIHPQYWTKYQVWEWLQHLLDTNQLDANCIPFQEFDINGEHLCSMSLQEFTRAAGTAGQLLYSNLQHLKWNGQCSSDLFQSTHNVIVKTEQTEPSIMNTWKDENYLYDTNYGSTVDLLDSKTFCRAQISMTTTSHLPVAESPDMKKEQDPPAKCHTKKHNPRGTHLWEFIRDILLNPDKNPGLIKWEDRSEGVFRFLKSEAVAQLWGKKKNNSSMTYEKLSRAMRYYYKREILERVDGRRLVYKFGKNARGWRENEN
Outline: as §1

[7] = molecular target: SPI1 (Homo sapiens, UniProt P17947 1-270); settings: protein: recombinant; tags: N-terminal GST; dsDNA, one strand shown
Outline: as §1

[8] = molecular target: SPIB (Homo sapiens, UniProt Q01892 1-262); settings: protein: recombinant; tags: N-terminal GST; dsDNA, one strand shown
Outline: as §1

[9] = molecular target: T6, ELK3 (Homo sapiens, UniProt P41970 1-407); settings: protein: recombinant; tags: N-terminal GST; dsDNA, one strand shown
T6 sequence: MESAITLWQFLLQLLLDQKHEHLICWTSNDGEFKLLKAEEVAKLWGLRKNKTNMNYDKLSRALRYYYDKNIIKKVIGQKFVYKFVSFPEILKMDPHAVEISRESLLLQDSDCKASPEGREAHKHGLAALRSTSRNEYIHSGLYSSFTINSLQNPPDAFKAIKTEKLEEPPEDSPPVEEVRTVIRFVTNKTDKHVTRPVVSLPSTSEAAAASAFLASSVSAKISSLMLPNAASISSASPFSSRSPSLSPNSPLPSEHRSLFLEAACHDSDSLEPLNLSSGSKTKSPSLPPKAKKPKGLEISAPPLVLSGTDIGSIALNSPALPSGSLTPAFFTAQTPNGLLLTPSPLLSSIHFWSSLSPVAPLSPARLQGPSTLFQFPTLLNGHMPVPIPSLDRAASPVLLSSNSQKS
Outline: as §1

[10] = molecular target: T7, FEV (Homo sapiens, UniProt Q99581 1-238); settings: protein: recombinant; tags: N-terminal GST; dsDNA, one strand shown
T7 sequence: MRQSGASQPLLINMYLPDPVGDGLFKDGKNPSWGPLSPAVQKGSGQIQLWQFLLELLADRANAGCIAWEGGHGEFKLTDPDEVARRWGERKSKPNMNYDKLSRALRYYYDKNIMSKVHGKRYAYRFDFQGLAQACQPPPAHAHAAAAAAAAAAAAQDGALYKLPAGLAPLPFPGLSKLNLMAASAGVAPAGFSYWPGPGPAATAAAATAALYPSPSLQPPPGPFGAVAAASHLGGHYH
Outline: as §1

[11] = molecular target: ETV5 (Homo sapiens, UniProt P41161 1-510); settings: protein: recombinant; tags: N-terminal GST; dsDNA, one strand shown
Outline: as §1

[12] = molecular target: HSF1 (Homo sapiens, UniProt Q00613 1-529); settings: protein: recombinant; tags: N-terminal GST; chain copies: 3; dsDNA, one strand shown
Outline: as §1

[13] = molecular target: T8, SPIC (Homo sapiens, UniProt Q8N5J4 1-248); settings: protein: recombinant; tags: N-terminal GST; dsDNA, one strand shown
T8 sequence: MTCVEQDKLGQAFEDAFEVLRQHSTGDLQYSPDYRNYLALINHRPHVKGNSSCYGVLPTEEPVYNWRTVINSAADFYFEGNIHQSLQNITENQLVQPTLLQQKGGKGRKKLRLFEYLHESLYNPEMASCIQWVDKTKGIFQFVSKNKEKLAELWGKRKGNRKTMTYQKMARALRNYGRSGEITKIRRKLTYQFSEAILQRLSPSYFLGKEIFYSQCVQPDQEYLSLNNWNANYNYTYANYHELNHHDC
Outline: as §1

[14] = molecular target: ELF4 (Homo sapiens, UniProt Q99607 1-663); settings: protein: recombinant; tags: N-terminal GST; dsDNA, one strand shown
Outline: as §1

[15] = molecular target: T9, ELK4 (Homo sapiens, UniProt P28324-2 1-405); settings: protein: recombinant; tags: N-terminal GST; dsDNA, one strand shown
T9 sequence: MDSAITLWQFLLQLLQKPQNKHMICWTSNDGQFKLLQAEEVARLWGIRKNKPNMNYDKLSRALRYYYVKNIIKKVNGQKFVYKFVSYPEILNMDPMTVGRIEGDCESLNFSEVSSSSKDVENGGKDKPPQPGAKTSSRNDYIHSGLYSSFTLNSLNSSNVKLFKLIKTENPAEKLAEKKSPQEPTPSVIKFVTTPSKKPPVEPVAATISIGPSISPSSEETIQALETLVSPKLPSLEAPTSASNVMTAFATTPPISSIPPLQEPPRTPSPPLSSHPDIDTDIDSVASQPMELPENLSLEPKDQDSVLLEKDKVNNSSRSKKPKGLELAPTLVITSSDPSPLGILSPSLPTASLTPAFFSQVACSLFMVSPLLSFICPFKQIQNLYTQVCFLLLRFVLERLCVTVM
Outline: as §1

[16] = molecular target: T10, ETV2 (Homo sapiens, UniProt O00321 1-342); settings: protein: recombinant; tags: N-terminal GST; dsDNA, one strand shown
T10 sequence: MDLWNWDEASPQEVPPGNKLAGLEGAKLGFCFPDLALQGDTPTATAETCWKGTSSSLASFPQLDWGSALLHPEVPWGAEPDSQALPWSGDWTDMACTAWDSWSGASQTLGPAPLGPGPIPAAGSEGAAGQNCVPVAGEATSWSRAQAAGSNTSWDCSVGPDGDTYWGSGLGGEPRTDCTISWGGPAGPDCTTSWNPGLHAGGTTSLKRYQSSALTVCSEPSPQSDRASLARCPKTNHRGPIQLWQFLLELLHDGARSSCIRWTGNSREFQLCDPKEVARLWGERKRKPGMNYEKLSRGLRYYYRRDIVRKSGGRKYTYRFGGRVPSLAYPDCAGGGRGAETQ
Outline: as §1

[17] = molecular target: T11, ELF3 (Homo sapiens, UniProt P78545 1-371); settings: protein: recombinant; tags: N-terminal GST; dsDNA, one strand shown
T11 sequence: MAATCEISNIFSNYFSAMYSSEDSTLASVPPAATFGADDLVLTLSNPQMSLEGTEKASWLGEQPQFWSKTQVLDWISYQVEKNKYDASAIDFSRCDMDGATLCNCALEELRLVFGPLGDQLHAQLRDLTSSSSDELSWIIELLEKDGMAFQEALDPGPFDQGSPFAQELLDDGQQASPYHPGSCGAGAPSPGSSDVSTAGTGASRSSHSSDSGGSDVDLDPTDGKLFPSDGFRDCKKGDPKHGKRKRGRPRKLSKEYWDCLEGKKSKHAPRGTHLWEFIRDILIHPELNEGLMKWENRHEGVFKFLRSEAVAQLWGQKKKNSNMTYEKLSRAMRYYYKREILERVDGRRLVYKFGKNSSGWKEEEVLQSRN
Outline: as §1

[18] = molecular target: ETV1 (Homo sapiens, UniProt P50549 1-477); settings: protein: recombinant; tags: N-terminal GST; dsDNA, one strand shown
Outline: as §1

Sequence of HSF1 (Q00613 whole entry): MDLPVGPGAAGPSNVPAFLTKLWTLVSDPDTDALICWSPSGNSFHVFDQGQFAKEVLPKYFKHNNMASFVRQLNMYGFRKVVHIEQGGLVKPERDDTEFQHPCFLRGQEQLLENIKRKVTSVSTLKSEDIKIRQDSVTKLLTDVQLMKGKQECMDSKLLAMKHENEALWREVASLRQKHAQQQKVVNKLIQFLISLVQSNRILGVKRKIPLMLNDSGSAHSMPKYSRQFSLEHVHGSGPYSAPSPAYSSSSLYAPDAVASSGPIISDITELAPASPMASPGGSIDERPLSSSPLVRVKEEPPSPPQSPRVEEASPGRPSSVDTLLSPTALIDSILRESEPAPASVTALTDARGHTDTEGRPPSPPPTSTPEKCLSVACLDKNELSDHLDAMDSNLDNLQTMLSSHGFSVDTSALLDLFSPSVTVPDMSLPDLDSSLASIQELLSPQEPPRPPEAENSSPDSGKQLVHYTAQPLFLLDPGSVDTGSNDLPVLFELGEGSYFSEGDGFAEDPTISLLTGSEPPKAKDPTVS
Sequence of ETV1 (P50549 whole entry): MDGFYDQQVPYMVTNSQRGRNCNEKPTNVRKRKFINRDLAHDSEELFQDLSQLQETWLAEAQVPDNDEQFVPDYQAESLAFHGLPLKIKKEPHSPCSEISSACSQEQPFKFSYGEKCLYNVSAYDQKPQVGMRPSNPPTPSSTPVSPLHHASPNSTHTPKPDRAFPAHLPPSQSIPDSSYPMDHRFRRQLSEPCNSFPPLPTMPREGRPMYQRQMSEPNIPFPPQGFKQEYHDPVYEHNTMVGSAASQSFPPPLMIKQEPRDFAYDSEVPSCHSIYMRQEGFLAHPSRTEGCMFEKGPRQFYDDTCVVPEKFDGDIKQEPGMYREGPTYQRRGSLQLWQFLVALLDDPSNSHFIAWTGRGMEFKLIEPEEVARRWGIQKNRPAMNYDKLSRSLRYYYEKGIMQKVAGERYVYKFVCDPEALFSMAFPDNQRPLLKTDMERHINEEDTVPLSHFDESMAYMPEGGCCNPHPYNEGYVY
Sequence of SPIB (Q01892 whole entry): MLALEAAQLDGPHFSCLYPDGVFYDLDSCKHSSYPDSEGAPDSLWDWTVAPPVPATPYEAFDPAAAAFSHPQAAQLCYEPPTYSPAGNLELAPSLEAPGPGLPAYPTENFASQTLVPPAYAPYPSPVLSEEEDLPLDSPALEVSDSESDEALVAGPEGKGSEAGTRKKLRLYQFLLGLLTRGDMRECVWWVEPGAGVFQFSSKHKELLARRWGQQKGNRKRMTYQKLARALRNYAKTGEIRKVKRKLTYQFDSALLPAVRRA
Sequence of ELF1 (P32519 whole entry): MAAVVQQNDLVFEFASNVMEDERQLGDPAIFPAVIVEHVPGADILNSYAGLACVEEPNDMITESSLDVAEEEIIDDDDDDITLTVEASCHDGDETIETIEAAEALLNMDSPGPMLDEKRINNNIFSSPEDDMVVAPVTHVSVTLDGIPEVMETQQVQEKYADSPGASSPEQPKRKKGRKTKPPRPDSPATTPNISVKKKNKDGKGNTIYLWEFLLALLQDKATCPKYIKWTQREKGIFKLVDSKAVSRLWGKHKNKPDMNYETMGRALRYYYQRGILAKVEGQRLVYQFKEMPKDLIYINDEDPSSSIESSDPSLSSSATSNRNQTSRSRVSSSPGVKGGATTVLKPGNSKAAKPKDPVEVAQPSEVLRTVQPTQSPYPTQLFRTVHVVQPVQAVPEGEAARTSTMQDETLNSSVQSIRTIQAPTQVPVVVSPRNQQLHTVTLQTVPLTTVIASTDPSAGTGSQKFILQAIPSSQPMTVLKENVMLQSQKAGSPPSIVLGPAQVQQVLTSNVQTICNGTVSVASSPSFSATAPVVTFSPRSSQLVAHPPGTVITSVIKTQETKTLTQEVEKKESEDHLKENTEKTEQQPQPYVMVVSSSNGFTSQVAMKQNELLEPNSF
Sequence of ELF4 (Q99607 whole entry): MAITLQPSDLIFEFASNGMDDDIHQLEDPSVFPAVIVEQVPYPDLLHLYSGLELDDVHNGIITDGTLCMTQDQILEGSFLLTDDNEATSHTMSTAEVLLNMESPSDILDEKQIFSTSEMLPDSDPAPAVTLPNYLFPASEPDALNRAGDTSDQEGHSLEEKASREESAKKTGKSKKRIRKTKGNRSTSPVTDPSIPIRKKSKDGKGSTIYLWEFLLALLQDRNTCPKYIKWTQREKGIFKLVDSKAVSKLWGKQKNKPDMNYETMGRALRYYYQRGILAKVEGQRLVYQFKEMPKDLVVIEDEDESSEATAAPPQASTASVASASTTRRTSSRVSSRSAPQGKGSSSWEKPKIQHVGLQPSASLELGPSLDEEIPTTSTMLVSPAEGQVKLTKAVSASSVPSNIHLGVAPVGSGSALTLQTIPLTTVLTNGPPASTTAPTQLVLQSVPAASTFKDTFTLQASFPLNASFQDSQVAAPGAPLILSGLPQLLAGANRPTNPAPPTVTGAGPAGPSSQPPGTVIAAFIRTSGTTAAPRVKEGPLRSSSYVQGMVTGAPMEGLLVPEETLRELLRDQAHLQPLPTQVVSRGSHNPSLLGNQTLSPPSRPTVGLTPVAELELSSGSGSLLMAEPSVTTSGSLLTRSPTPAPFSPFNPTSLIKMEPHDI
Sequence of ETV5 (P41161 whole entry): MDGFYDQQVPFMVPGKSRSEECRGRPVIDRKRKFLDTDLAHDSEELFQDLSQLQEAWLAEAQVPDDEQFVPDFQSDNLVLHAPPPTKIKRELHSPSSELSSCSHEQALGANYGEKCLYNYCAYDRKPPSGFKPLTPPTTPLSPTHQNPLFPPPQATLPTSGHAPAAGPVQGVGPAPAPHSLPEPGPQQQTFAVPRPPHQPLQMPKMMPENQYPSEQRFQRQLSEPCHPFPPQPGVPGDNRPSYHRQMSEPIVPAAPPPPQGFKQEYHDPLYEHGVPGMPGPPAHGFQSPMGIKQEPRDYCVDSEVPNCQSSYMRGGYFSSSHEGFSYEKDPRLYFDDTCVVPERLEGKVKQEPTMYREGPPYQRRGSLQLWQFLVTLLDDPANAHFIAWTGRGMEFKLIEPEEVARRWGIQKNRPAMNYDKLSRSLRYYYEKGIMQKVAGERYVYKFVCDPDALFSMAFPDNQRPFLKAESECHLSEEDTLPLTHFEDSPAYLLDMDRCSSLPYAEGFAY

CCTGCA
binding signal [1]: 1.28 fold enrichment (6-mer frequency, TF over GST control) | binding signal [2]: 1.3 fold enrichment (6-mer frequency, TF over GST control) | binding signal [3]: 1.19 fold enrichment (6-mer frequency, TF over GST control) | binding signal [4]: 1.23 fold enrichment (6-mer frequency, TF over GST control) | binding signal [5]: 1.36 fold enrichment (6-mer frequency, TF over GST control) | binding signal [6]: 1.42 fold enrichment (6-mer frequency, TF over GST control) | binding signal [7]: 1.17 fold enrichment (6-mer frequency, TF over GST control) | binding signal [8]: 1.24 fold enrichment (6-mer frequency, TF over GST control) | binding signal [9]: 1.23 fold enrichment (6-mer frequency, TF over GST control) | binding signal [10]: 1.26 fold enrichment (6-mer frequency, TF over GST control) | binding signal [11]: 1.39 fold enrichment (6-mer frequency, TF over GST control) | binding signal [12]: 1.11 fold enrichment (6-mer frequency, TF over GST control) | binding signal [13]: 1.15 fold enrichment (6-mer frequency, TF over GST control) | binding signal [14]: 1.3 fold enrichment (6-mer frequency, TF over GST control) | binding signal [15]: 1.27 fold enrichment (6-mer frequency, TF over GST control) | binding signal [16]: 1.22 fold enrichment (6-mer frequency, TF over GST control) | binding signal [17]: 1.68 fold enrichment (6-mer frequency, TF over GST control) | binding signal [18]: 1.28 fold enrichment (6-mer frequency, TF over GST control)
